Laboratory results published in PubChem BioAssay AID588726 (The Scripps Research Institute Molecular Screening Center, 2011).
About 8,200 (2.3%) of roughly 360,000 compounds were called active. The list comes from a sample in which actives are over-represented; it also holds similar structures and randomly drawn compounds. Unmarked numbers belong to inactive results. No stated cut-off is given here; in the data, active means inhibition above about 27%; inactive means the rest.

target: Fructose-bisphosphate aldolase (Mycobacterium tuberculosis (strain ATCC 25618 / H37Rv)) (UniProt P9WQA3); experiment: Mtb FBA enzyme inhibitors, primary screen, biochemical, fluorescence, strain H37Rv (AID 588726);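 further: 0% = vehicle and 100% = reference inhibitor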; details: purified M. tuberculosis FBA, fluorescence read-out, at 1 µM, hits give high values
Sequence (P9WQA3 whole entry, looked up): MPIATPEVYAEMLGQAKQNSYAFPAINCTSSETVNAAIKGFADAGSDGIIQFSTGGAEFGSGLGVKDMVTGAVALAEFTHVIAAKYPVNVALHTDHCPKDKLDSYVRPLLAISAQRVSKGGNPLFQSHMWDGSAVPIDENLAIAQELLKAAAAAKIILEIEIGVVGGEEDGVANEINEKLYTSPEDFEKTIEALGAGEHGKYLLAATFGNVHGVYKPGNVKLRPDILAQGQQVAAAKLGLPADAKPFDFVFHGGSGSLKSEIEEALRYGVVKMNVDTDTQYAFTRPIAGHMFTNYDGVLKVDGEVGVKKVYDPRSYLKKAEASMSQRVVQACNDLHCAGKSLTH

| Structure (SMILES) | inhibition |
| --- | --- |
| O=C(COc1cc2oc(=O)c3c(c2cc1Cl)CCC3)NCCCN1CCOCC1 | 6.36% |
| CCOC(=O)COc1cc(OCC(=O)OCC)c2c(=O)cc(-c3ccccc3)oc2c1 | 39.2% (active) |
| CSc1ncnc2c1ncn2CC(=O)C1CCC2C3CCC4=CC(=O)CCC4(C)C3CCC12C (centres undefined) | -0.85% |
| COc1ccc2[nH]c3ccc(OC)cc3c2c1 | 28.3% (active) |
| O=C1C2C3C=CC(C3)C2C(=O)N1c1ccc(S(=O)(=O)Nc2nccs2)cc1 (centres undefined) | -2.35% |
| COc1ccccc1N1CCN(CC(=O)NCCc2ccc(S(N)(=O)=O)cc2)CC1 | 0.12% |
| O=C(c1c(F)cccc1Cl)N1CCN(c2ccccn2)CC1 | 116% (active) |
| O=C(/C=C/[C@H]1O[C@@H](n2ccc(=O)[nH]c2=O)[C@H](O)[C@@H]1O)NCc1ccccn1 | -1.68% |
| O=C(Nc1ccc([N+](=O)[O-])cc1)C1(c2ccccc2)CCOCC1 | -1.46% |
| Cc1cc(C)c(NC(=S)N2CCCC2C(=O)O)c(C)c1 (centres undefined) | 0.88% |
| Cc1ccc(CCNC(=O)c2ccc3nc4ccccc4c(=O)n3c2)cc1 | 12.9% |
| COc1ccccc1CCNC(=O)C1CCN(C(=O)/C=C/c2ccccc2)CC1 | 81.2% (active) |
| N#Cc1c(N)nc2c(c1N)CC(C(F)(F)F)O2 (centres undefined) | 0.26% |
| COC(=O)c1ccc(C2C(Oc3ccccc3C)C(=O)N2CCc2ccc(OC)c(OC)c2)cc1 (centres undefined) | -0.68% |
| COc1ccc(C(=O)OCC(=O)NC(=O)CCSc2ccccc2)cc1 | -0.72% |
| O=C(CSc1nnc(-c2ccncc2)o1)NCc1ccc(Cl)cc1 | -1.06% |
| CCCS(=O)(=O)Nc1c(C(=O)O)[nH]c2ccccc12 | 38.6% (active) |
| OC(Cn1c2ccccc2c2ccccc21)C[n+]1ccccc1 (centres undefined) | -1.64% |
| Cc1ccc(Cn2cc(C(=O)NN)c(=O)c3ccc(F)cc32)cc1 | -0.43% |
| Cc1cn(C2OC[C@@H](O)[C@@H]2CO)c(=O)[nH]c1=O (some centres undefined) | 0.66% |
| CCc1ccc(Nc2ncc3c(n2)CC(c2ccco2)CC3=O)cc1 (centres undefined) | 8.11% |
| CN(C(=O)C1CCOC1)c1nnc(-c2cccnc2)s1 (centres undefined) | -7.08% |
| COc1ccc(CC(NC(C)=O)C(=O)N2CCN(C(=O)Nc3cccc(Cl)c3)CC2)cc1OC (centres undefined) | 1.24% |
| O=C(c1ccccc1)c1cc(-c2ccccn2)c(N2CCOCC2)s1 | -4.69% |

| Structure (SMILES) | inhibition |
| --- | --- |
| CCOCCCNC(=O)c1c[nH]c2cc(C)ccc2c1=O | 4.52% |
| Cc1nonc1C1CCCN1C(=O)c1cc(COc2cccc(C(F)(F)F)c2)on1 (centres undefined) | -1.66% |
| C=CCn1c(=O)n(C)c2c(=O)n(C)c(=O)n(C)c21 | 1.89% |
| Cc1ccc2[nH]c(=O)c(-c3nc4c(C)cccn4c3NCc3ccco3)cc2c1 | 4.83% |
| CCOC(=O)c1cc(C)nc(S(C)(=O)=O)c1C#N | 3.95% |
| O=S(=O)(c1cccc(-c2nnc(SC(F)F)n2-c2ccccc2)c1)N1CCCCC1 | 5.7% |
| CCCCNC(=O)c1ccc(-n2c(=S)[nH]c3ccccc3c2=O)cc1 | -2.52% |
| COc1ccc(-c2c(C(C)=O)c(C)nc3sc4c(=O)n(-c5ccc(C)cc5)nnc4c23)cc1 | 3.94% |
| Cc1cc(=O)oc2c(C)c(OCC(=O)NCCN3CCOCC3)ccc12 | 16% |
| COc1ccc(-n2c(SCC(=O)Nc3ccc4c(c3)OCO4)nnc2C(C)N2CCCCC2)cc1 (centres undefined) | 0.95% |
| Cc1c(C(=O)Nc2cccc(Cl)c2)cn2c(nc3ccccc32)c1C#N | -0.2% |
| Cc1c(NC(=O)c2cc(-c3ccc(Cl)s3)nc3ccccc23)c(=O)n(-c2ccccc2)n1C | 13% |
| O=C(COC(=O)c1ccc2ncsc2c1)Nc1ccc(Cl)cc1 | 0.06% |
| CCOc1ccc(-c2nc(C)sc2CC(=O)O)cc1 | 5.29% |
| COc1ccc(OC)c(-c2c(=O)n(OCc3ccccc3Br)c3ccccc3[n+]2[O-])c1 | -1.19% |
| COC(=O)c1cc(OC)c(OC)cc1NC(=O)C1CCCO1 (centres undefined) | 15.2% |
| Cc1c(CCC(=O)N[C@@H](CC(C)C)C(=O)O)c(=O)oc2c(C)c3oc4c(c3cc12)CCCC4 | 13.8% |
| CCOCCCNC(=O)c1cc2c(=O)n3ccccc3nc2s1 | 184% (active) |
| CCc1ccc(C(=O)NC(=S)Nc2ccccc2N2CCOCC2)cc1 | 0.12% |
| CCNC(=O)CC1C(=O)N(c2ccc(F)cc2)C(=O)N1Cc1cccs1 (centres undefined) | -3.21% |
| CCOC(=O)c1c(C)[nH]c(C(=O)NCCN2CCOCC2)c1C | 1.62% |
| CCOC(=O)c1sc2nc(C)nc(Nc3ccc(OC)c(OC)c3)c2c1C | 0.66% |
| COc1ccc2[nH]c3c(c2c1)CCN[C@H]3C | 0.12% |
| Cc1ccc(OCC(=O)c2cc(C)n(Cc3ccco3)c2C)c([N+](=O)[O-])n1 | -5.32% |

| Structure (SMILES) | inhibition |
| --- | --- |
| N#Cc1ccc(N2Cc3ccccc3/C2=N/C(=O)Nc2ccc(Cl)cc2)cc1 | -0.15% |
| CCC(=O)Nc1ccc2nc(C)n(Cc3ccccc3Cl)c(=O)c2c1 | -0.06% |
| Cn1c(=O)c2c(nc(N3CCOCC3)n2CCNC2=NCCC2)n(C)c1=O | 0.36% |
| COc1cc(C(=O)OC2CCOC2=O)c([N+](=O)[O-])cc1OC (centres undefined) | 1.88% |
| O=C(NC(=S)Nc1ccccc1C(=O)O)c1ccc(-c2ccc(Br)cc2)o1 | 10.4% |
| COc1ccc(NC(=O)CCC(=O)N2CCN(S(=O)(=O)c3ccc(C)cc3)CC2)c(OC)c1 | -0.33% |
| COc1ccc(C2CC(c3cccs3)=NN2c2ccccc2)cc1 (centres undefined) | 74% (active) |
| Cc1cc(=O)oc2c(C)c(OCC(=O)NCCc3ccc(S(N)(=O)=O)cc3)ccc12 | 12.6% |
| CN(C)c1cc(-c2ccc(F)cc2)oc(=O)c1Cl | -2.58% |
| CCN(CC)CCCNC(=O)c1cc2c(=O)[nH]c3ccc(C)cc3c2s1 | 99.9% (active) |
| N#CCSc1nn(-c2ccc(F)cc2)c(=S)s1 | 2.99% |
| Cc1ccc(C)c(S(=O)(=O)N2CC(=O)Nc3ccccc32)c1 | 31.2% (active) |
| O=C(CSc1nc2ccccc2c(=O)n1Cc1ccc(F)cc1)NCC1CCCO1 (centres undefined) | 2.15% |
| CCc1ccc(OCC(=O)OC(C)C(=O)NC2CC2)cc1 (centres undefined) | -0.68% |
| CC1COC2C(O1)N(S(C)(=O)=O)CCN2S(C)(=O)=O (centres undefined) | -0.44% |
| CN(CCc1ccccn1)S(=O)(=O)c1ccc2c3c(cccc13)C(=O)N2 | 50.8% (active) |
| CN(C(=O)c1ccccn1)c1nnc(-c2ccccn2)s1 | 31.6% (active) |
| O=C(Nc1nncs1)c1ccccc1NS(=O)(=O)c1cccs1 | 75% (active) |
| O=C(COc1ccccc1Cl)N1N=C(c2cccs2)CC1c1ccco1 (centres undefined) | 7.49% |
| O=C(O)CCc1nc2cc(Cl)ccc2n(Cc2ccccc2)c1=O | 1.59% |
| O=C1c2ccccc2NC(c2ccccn2)N1NS(=O)(=O)c1ccccc1 (centres undefined) | 11.3% |
| CN(C)/C(CN1CCCCC1)=C1\N=C(c2ccccc2)OC1=O | -2.21% |
| Cc1ccc(CCn2c3c(c4ccccc42)CN(C)CC3)cn1 | 4.44% |
| CCc1ccc(OCC(=O)N(Cc2ccccc2)C2CCS(=O)(=O)C2)cc1 (centres undefined) | 4.66% |

| Structure (SMILES) | inhibition |
| --- | --- |
| COC(=O)c1ccc(NC(=O)CSc2nncn2-c2cccnc2)cc1 | 0.47% |
| Cc1cccc(NC(=O)COc2ccc(Br)cc2C)n1 | 2.29% |
| CCCCN=C(N)/C(C(=O)OCC)=C(\O)c1ccc(OC)cc1 | -0.66% |
| CCN(CC)CCC(c1ccc2c(c1)OCO2)c1c(OC)cc(OC)c2c(-c3ccccc3)cc(=O)oc12 (centres undefined) | 4.6% |
| Cc1ccc(C2Nc3ccccc3C(=O)N2CCN2CCNC2=O)cc1 (centres undefined) | 95.6% (active) |
| Cc1cnc(C(=O)OCC(=O)N2CCc3ccccc32)cn1 | 69% (active) |
| Nc1ncnc2c1ncn2[C@@H]1O[C@H](C(=O)N2CCCN(Cc3ccccc3F)CC2)[C@@H](O)[C@H]1O | -2.6% |
| CCCn1nc(NS(=O)(=O)c2ccccc2)c2cc3cc(C)ccc3nc21 | -1.36% |
| COc1ccc(S(=O)(=O)N2CCN(c3cnccn3)CC2)cc1 | 2.14% |
| Cc1cc(C)c(S(=O)(=O)c2ccccc2)c(OC(=O)c2c(F)cccc2Cl)n1 | 2.73% |
| COc1ccc(-c2nc3cc(C)ccn3c2NC2CCCCC2)cc1SC1CCCCC1 | 27.2% (active) |
| COc1ccc(-c2nc(N)sc2C2(O)C(=O)Nc3c(Br)cc(F)cc32)cc1OC (centres undefined) | 5.75% |
| C/C=C(/C)C(=O)OC1Cc2c(ccc3ccc(=O)oc23)OC1(C)C (centres undefined) | 26.4% |
| O=C(O)c1[nH]c2ccccc2c1C(c1cccc(O)c1)c1c(C(=O)O)[nH]c2ccccc12 | 0.61% |
| CC[C@@]1(C(=O)OC)N[C@H](CN(C)C(C)=O)[C@@H]2C(=O)N(C)C(=O)[C@@H]21 | -0.4% |
| CCc1cc(=O)oc2cc(C)cc(OC(C)C(=O)O)c12 (centres undefined) | 176% (active) |
| CCOC(=O)c1c(-c2ccccc2)oc2cc(Br)c(O)c(C=O)c12 | -2.33% |
| CC(C)(C)OC(=O)NC(Cc1ccccc1)C(=O)NC(CSC1CCCCO1)C(=O)NN (centres undefined) | -0.07% |
| COc1ccccc1N1CCN(S(=O)(=O)CCNC(=O)c2ccc(OC(C)C)cc2)CC1 | -0.15% |
| Clc1ccc(CSc2nnc([C@@H]3CCCN3)o2)cc1 | 4.22% |
| CSc1ccc(CN2C(=O)NC3(CCCCCC3)C2=O)cc1 | 6.55% |
| COC(=O)c1c(C)c(C)nc(N)c1C#N | 82.5% (active) |
